PubChem BioAssay AID1510 (The Scripps Research Institute Molecular Screening Center, 2009)
In all, about 220,000 compounds went through this assay and about 570 (0.26%) were called active. Shown is part of a subset that was picked to be rich in actives. Values without a mark were called inactive. Rule as the data show it: active = inhibition above about 29%; inactive = the rest.

Molecular target: Sphingosine 1-phosphate receptor 4 (Homo sapiens) (UniProt O95977)
Assay: S1P4 receptor antagonists, primary screen, cell-based (AID 1510);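 also: 0% = wells stimulated with agonist and 100% = vehicle wells without agonist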
Details: S1P4-expressing cells, antagonist mode, reporter read-out; at 4.98 µM; hits give high values

Chain of Sphingosine 1-phosphate receptor 4 (Homo sapiens) (O95977 whole entry, looked up): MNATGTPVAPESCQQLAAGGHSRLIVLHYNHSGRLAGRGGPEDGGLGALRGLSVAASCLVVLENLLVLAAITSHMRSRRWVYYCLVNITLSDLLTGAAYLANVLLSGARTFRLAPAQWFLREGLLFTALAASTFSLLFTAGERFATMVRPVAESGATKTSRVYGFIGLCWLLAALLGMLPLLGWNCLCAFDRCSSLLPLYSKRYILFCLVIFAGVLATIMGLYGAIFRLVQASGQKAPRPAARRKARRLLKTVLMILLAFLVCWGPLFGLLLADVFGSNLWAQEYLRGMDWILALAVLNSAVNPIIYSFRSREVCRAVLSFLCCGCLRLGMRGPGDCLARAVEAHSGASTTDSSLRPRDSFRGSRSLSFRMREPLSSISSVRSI

With C=C(C)CNC(=S)Nc1ccc(S(=O)(=O)Nc2cnc3ccccc3n2)cc1 as the compound, how does the inhibition read?
The inhibition was 2.29%.

Which inhibition does the source give for CCn1nnnc1SCC(=O)c1ccc(C)cc1C here?
The inhibition was -2.87%.

For CN(C)C(=O)CSc1n[nH]c(-c2ccco2)n1, which inhibition is on record?
The inhibition was -22.7%.

How did the inhibition turn out when Oc1ccc(-c2nncn2-c2ccccc2)cc1 was run?
The inhibition was -11.3%.

How did the inhibition turn out when O=C(NC(Nc1nc2ccc([N+](=O)[O-])cc2s1)(C(F)(F)F)C(F)(F)F)c1ccccc1 was run?
Its inhibition is 41.2% (active).

Which inhibition does the source give for COCC(=O)Nc1cc(C(=O)OC)cc(C(=O)OC)c1 here?
The inhibition was -10.1%.

Which inhibition does the source give for Cc1cc(-c2cccs2)nc(-n2cccc2)n1 here?
The inhibition was -8.93%.

O=C(Nc1ccc(Cl)cc1)Nc1ccc(C(=O)N2CCOCC2)cc1 was tested. Which inhibition did it give?
The inhibition was 6.4%.

With Cc1cccc(C(=O)Nc2ccccc2C(=O)NCc2cccnc2)c1 as the compound, how does the inhibition read?
Its inhibition is -7.4%.

How did the inhibition turn out when Cc1ccc(C(=O)Nc2sc(Cc3ccc4c(c3)OCO4)c(C)c2C(N)=O)cc1 was run?
Its inhibition is -11.1%.

Which inhibition does the source give for CC[C@H]1CN2CCc3cc(OC)c(OC)cc3[C@@H]2C[C@@H]1C[C@H]1NCCc2cc(OC)c(OC)cc21 here?
Its inhibition is 82.3% (active).

Nc1nonc1-c1nc2ccccc2n1Cc1ccc(F)cc1 was tested. Which inhibition did it give?
The inhibition was 38.9% (active).

CN(C)c1ccc(C(=S)N2CCN(C(=S)Nc3ccc(Cl)cc3)CC2)cc1 was tested. Which inhibition did it give?
Its inhibition is -3.9%.

Cc1cc(Nc2cccc(C)c2C)n2ncnc2n1 was tested. Which inhibition did it give?
Its inhibition is -10.4%.

COC(=O)c1ccc(S(=O)(=O)NCc2ccccc2)n1C was tested. Which inhibition did it give?
Its inhibition is -20.7%.

With O=C1Nc2cc(Cl)c(Cl)cc2N(O)N1c1ccccc1Cl as the compound, how does the inhibition read?
The inhibition was -11.4%.

How did the inhibition turn out when Cc1cc(SCC(=O)c2ccccc2)nc(SCC(=O)c2ccccc2)n1 was run?
Its inhibition is -17.1%.

CCOc1ccc(NS(=O)(=O)c2ccc(C)c(C(N)=O)c2)cc1 was tested. Which inhibition did it give?
Its inhibition is -13.9%.

For Cc1cc(/C=N/NC(N)=O)c(C)n1C1CCCCC1, which inhibition is on record?
Its inhibition is 16.8%.

Which inhibition does the source give for O=C(CC1NCCNC1=O)Nc1cc(Cl)cc(Cl)c1 (configuration not stated) here?
The inhibition was -3.46%.

For Cn1c(=O)c2c(nc(N/N=C/c3cccs3)n2Cc2ccc(Br)cc2)n(C)c1=O, which inhibition is on record?
The inhibition was -19.2%.

Which inhibition does the source give for O=S1(=O)CCC(NC(=S)SCc2ccccc2Br)C1 (configuration not stated) here?
The inhibition was -3.75%.

CC(=O)c1c(-c2ccccc2)c2ccccc2[nH]c1=O was tested. Which inhibition did it give?
The inhibition was -27.5%.

Which inhibition does the source give for O=C(C1CCN(S(=O)(=O)c2ccc(Br)s2)CC1)N1CCN(C2CCCCC2)CC1 here?
The inhibition was -2.03%.

With O=C(/C=C/c1ccc(Cl)c([N+](=O)[O-])c1)c1cccnc1 as the compound, how does the inhibition read?
Its inhibition is 2.24%.

Which inhibition does the source give for Cc1coc2c(O)cc3c(c12)OC1(N2CCCCC2)C(=O)NCCCC31 (configuration not stated) here?
Its inhibition is 9.33%.

O=C1c2cccc3c([N+](=O)[O-])ccc(c23)C(=O)N1CC1CCCO1 (configuration not stated) was tested. Which inhibition did it give?
Its inhibition is 77.4% (active).
